Values without a mark were called inactive. Entries that show only a call come without a potency. Active and inactive are the calls of the source. The call rests on the fitted dose curve; in most records, active means well fitted activation curve with a large enough effect in the repeat runs; inconclusive means weak or mixed curves; inactive means flat fitted curve, though single readings scatter.

Experimental findings from PubChem BioAssay (Tox21) are described below.

The nature of the assay: A CellTox Green Cytotoxicity Assay to monitor cytotoxicity in HEK293 cells - 0 hour (AID 1224869). Further: nearly all actives have a fitted effect of over 50% in size. The note with it: CellTox Green fluorescence; series mostly up to 76.8 µM. From the text: National Center for Advancing Translational Sciences [NCATS]
NIH Chemical Genomics Center [NCGC]
U.S. Environmental Protection Agency [EPA]
National Institutes of Environmental Health Sciences [NIEHS]
National Toxicology Program [NTP]
Cell-based models are critical for drug discovery. Determining the natural cytotoxic effects resulting from test compounds is an essential research activity. A CellTox Green Cytotoxicity Assay to monitor cytotoxicity in real time of continues cell culture during 40 hours of the compound treatment was used to screen Tox21 10K library compounds in Hek293 cells. CellTox Green Cytotoxicity Assay is a nonlytic, homogeneous, biofluorescent method to measure cytotoxicity in cell culture after experimental manipulation. The assay system uses a proprietary asymmetric cyanine dye that is excluded from viable cells but preferentially stains the dead cell's DNA. […] Viable cells produce no appreciable increases in fluorescence. Therefore, the fluorescence signal produced by the binding interaction with dead cell DNA is proportional to cytotoxicity.
The mixture of Hek293 cell suspension and reagents were dispensed at 600cells/6 ul/well in 1536-well tissue culture treated black solid bottom plates using a Multidrop dispenser. After the assay plates were incubated at a 37 C/5% CO2 incubator for 5 hours, 23 nL of compounds dissolved in DMSO, positive and negative controls was transferred to the assay plate by a pintool work station. The plates were incubated at 37 C for 40 hours. The fluorescence intensity were measured at 0h, 8h, 16h, 24h, 32h and 40h time points using ViewLux plate reader during compound treatment.
Take `CCCCCCCC(=O)OCCCCCC`: the Potency entry was “inactive”.
Same read-out and setting: in the case of `CC(CCc1ccc(O)cc1)NCCc1ccc(O)c(O)c1` (stereo not given) it was “inactive”.
`CCOC(=O)C(C)O` (stereo not given): the Potency entry is “inactive”.
For the compound `CCCCCCCCCCCCCOC(=O)CCSCCC(=O)OCCCCCCCCCCCCC`, the cytotoxicity was 6.82% [at 15.8 µM].
On to `CC(=O)Oc1cccc(O)c1`, for which the Potency entry was “inactive”.
Regarding `Oc1cccc2[nH]ccc12`, the Potency result is “inactive”.
On to `CCN(Cc1cccc(S(=O)(=O)O)c1)c1ccc(C(=C2C=CC(=[N+](CC)Cc3cccc(S(=O)(=O)O)c3)C=C2)c2ccccc2S(=O)(=O)[O-])cc1`, for which the Potency result is “inactive”.
Consider `Cc1cccc(C)c1NC(=O)c1cc(S(N)(=O)=O)c(Cl)cc1O`, for which the Potency result was “inactive”.
As to `COc1ccc(CCN(C)CCCN2CCc3cc(OC)c(OC)cc3CC2=O)cc1OC`, the Potency entry was “inactive”.
For the compound `CCNc1nc(N)nc(Cl)n1`, the Potency result was “inactive”.
Consider `COc1cc(C(C)=O)ccc1OCCCN1CCC(c2noc3cc(F)ccc23)CC1`, for which the Potency entry was “inactive”.
Consider `COc1cc(NCc2ccc3nc(N)nc(N)c3c2C)cc(OC)c1OC`, for which the Potency result was “inactive”.
Consider `SCCc1cnccn1`, for which the Potency entry was “inactive”.
Regarding `CCC(C)(C)C(=O)O`, the Potency result was “inactive”.
As to `NC(=O)CCCCC(N)=O`, the Potency result was “inactive”.
As to `CC(C)OC(=O)c1ccccc1C(=O)OC(C)C`, the Potency result was “inactive”.
For the compound `C=CC(=O)NC(C)C`, the Potency result was “inactive”.
Turning to `CCCc1nc2c(C)cc(-c3nc4ccccc4n3C)cc2n1Cc1ccc(-c2ccccc2C(=O)O)cc1`, the Potency result is “inactive”.
For `CCCCCCC(O)CCCCCCCCCCC(=O)OC` (stereo not given), the Potency result is “inactive”.
As for `CC(C)C(O)C(C)(C)CO` (stereo not given), the Potency entry was “inactive”.
On to `O=C(/C=C/c1ccc([N+](=O)[O-])cc1)c1ccccc1`, for which the Potency result was “inactive”.
On the same count and under the same terms, in the case of `CN1CCCN(C(c2ccccc2)c2ccc(Cl)cc2)CC1` (stereo not given) it was “inactive”.
On the same count and under the same terms, in the case of `COc1ccc(C)cc1` it was “inactive”; in that of `COC1CCC=CO1` (stereo not given), “inactive”.
Turning to `CCC(=O)OCc1ccc(OC)cc1`, the Potency entry was “inactive”.
In the case of `CN(C)CC/C=C1\c2ccccc2Sc2ccc(Cl)cc21`, the Potency entry is “inactive”.
Still for that read-out and setting: the same measure for `CCN(CC)CC(=O)Nc1c(C)cccc1C(=O)OC`: “inactive”; for `CN1C(CSCC(F)(F)F)Nc2cc(Cl)c(S(N)(=O)=O)cc2S1(=O)=O` (stereo not given): “inactive”; for `C/C(C=O)=C\c1ccccc1`: “inactive”.
For the compound `C1=CCC2CC=CC2C1` (stereo not given), the Potency result is “inactive”.
The same measure, in the same setting: the same measure for `CCN(CC)CCOc1ccccc1C(=O)CCc1ccccc1`: “inactive”.
`COc1cc(NS(=O)(=O)c2ccc(N)cc2)nc(C)n1`: the Potency entry was “inactive”.
On to `O=C(O)/C=C/c1ccc(O)c(O)c1`, for which the Potency result is “inactive”.
Consider `Nc1nc2ccc(OC(F)(F)F)cc2s1`, for which the Potency entry is “inactive”.
Still for that read-out and setting: in the case of `CC[C@H]1OC(=O)[C@H](C)[C@@H](O[C@H]2C[C@@](C)(OC)[C@@H](O)[C@H](C)O2)[C@H](C)[C@@H](O[C@@H]2O[C@H](C)C[C@H](N(C)C)[C@H]2O)[C@](C)(O)C[C@@H](C)CN(C)[C@H](C)[C@@H](O)[C@]1(C)O` it was “inactive”; in that of `CCCCCCCC/C=C/C(=O)O`, “inactive”; in that of `CC1CCc2nccnc21` (stereo not given), “inactive”.
The same measure, in the same setting: the same measure for `CC(C)(C)C1(CCc2ccc(Cl)cc2)CO1` (stereo not given): “inactive”; for `CCC(CO)(CO)CO`: “inactive”.
For `CC12CC3CC(C)(C1)CC(N)(C3)C2`, the Potency result is “inactive”.
